Measurements from ChEMBL document CHEMBL2218924, “A broad activity screen in support of a chemogenomic map for kinase signalling research and drug discovery” (Biochem J, 2013).

Tests used:
[1] = molecular target: T1, Protein kinase C epsilon type (Homo sapiens) (UniProt Q02156); settings: at 1 µM
T1 sequence (whole entry): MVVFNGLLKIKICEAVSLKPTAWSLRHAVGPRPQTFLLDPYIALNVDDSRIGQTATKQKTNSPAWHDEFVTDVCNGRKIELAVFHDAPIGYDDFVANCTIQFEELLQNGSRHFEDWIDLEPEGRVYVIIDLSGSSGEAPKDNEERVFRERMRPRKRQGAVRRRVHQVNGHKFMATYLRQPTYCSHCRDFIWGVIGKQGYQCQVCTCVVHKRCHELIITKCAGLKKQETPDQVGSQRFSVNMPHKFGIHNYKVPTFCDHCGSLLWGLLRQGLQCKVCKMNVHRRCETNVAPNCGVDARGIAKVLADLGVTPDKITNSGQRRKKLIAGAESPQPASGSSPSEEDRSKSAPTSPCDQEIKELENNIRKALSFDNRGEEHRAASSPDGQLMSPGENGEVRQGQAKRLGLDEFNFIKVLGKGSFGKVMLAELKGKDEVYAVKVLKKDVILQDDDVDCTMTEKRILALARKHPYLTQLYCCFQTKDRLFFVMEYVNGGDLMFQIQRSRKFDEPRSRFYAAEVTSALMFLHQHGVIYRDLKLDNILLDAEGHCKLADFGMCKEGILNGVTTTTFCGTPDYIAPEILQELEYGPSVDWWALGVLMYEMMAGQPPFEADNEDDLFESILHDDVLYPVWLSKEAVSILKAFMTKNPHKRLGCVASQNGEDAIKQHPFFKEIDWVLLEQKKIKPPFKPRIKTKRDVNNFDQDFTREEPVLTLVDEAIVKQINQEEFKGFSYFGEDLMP

[2] = molecular target: T1, Protein kinase C epsilon type (Homo sapiens); settings: at 10 µM

SMILES | residual activity [1] | residual activity [2]
CSc1nc(-c2ccc(F)cc2)c(-c2ccnc(NC(C)c3ccccc3)c2)[nH]1 (configuration not stated) | 125% | 101%
Cn1sc(=O)n(Cc2ccccc2)c1=O | 88% | 11%
CCOC(=O)c1c(C)[nH]c(/C=C2\C(=O)Nc3ccccc32)c1C | 83% | 88%
O=c1cc(N2CCNCC2)oc2c(-c3ccccc3)cccc12 | 93% | 98%
Oc1cccc(-c2nc(N3CCOCC3)c3oc4ncccc4c3n2)c1 | 91% | 99%
COc1ccc(-c2cnc3c(-c4ccsc4)cnn3c2)cc1 | 86% | 100%
CN(C)S(=O)(=O)c1ccc2c(c1)/C(=C/c1cc3c([nH]1)CCCC3)C(=O)N2 | 98% | 85%
Nc1ncnc2[nH]nc(Nc3ccc(F)cc3)c12 | 123% | 112%
O=C1NC(=O)C(c2c[nH]c3ccccc23)=C1c1c[nH]c2ccccc12 | 63% | 21%
CC(C)c1nn(-c2c(Cl)cccc2Cl)c2nc(Cc3ccc(OCCO)cc3)[nH]c(=O)c12 | 99% | 82%
O=C(Nc1nc2ccccc2n1CCN1CCOCC1)c1cccc([N+](=O)[O-])c1 | 86% | 102%
O=S(=O)(NCCNC/C=C/c1ccc(Br)cc1)c1cccc2cnccc12 |  | 76%
O=S(=O)(c1cccc2cnccc12)N1CCCNCC1 |  | 69%
COc1ccc2c(c1)c(C1=C(c3c[nH]c4ccccc34)C(=O)NC1=O)cn2CCCN(C)C | 3% | 0%
CC(C)[C@H](CO)Nc1nc(Nc2cc(N)cc(Cl)c2)c2ncn(C(C)C)c2n1 | 100% | 98%
CCCC(=O)Oc1ccc2[nH]c(C(=O)c3cc4ccccc4[nH]3)cc2c1 | 85% | 93%
O=C1NC(=O)c2c1c1c3ccccc3[nH]c1n1cncc21 | 105% | 94%

SMILES | residual activity [1] | residual activity [2]
CC(C)(C)n1nc(Cc2cccc3ccccc23)c2c(N)ncnc21 | 91% | 100%
O=C1C(Cl)=C(N2C(=O)CCC2=O)C(=O)c2ccccc21 | 90% | 26%
NCCNc1ncc(C(N)=O)c(Nc2cccc(C(F)(F)F)c2)n1 | 77% | 62%
Nc1ncnc2c1cnn2-c1ccccc1 | 80% | 101%
O=C(c1ccccc1)c1ccc(N2CCOCC2)cc1O | 89% | 95%
COc1cc2nccc(Oc3ccc(NC(=S)NC(=O)c4ccccc4C)cc3)c2cc1OC | 85% | 88%
O=c1cc(N2CCOCC2)oc2c1ccc1ccccc12 | 87% | 87%
O=C1NC(=O)C(c2cn(CCCn3ccnc3)c3ccccc23)=C1Nc1ccccc1 | 21% | 3%
O=C1Nc2ccc(Cl)cc2/C1=C/c1cc(Cl)c(O)c(Cl)c1 | 87% | 97%
Nc1ncnc2c1c(-c1ccc(Oc3ccccc3)cc1)cn2C1CCCC1 | 84% | 84%
O=C(NC(NC(=S)Nc1ccc(F)c([N+](=O)[O-])c1)C(Cl)(Cl)Cl)C(c1ccccc1)c1ccccc1 (configuration not stated) | 84% | 96%
Cc1cc(C)c(/C=C2\C(=O)Nc3ccccc32)[nH]1 | 82% | 
COc1ccc(Cl)cc1NC(=O)Nc1cc(C)nc2ccccc12 | 82% | 97%
CC(C)N(CCC(=O)c1ccc2ccccc2c1)Cc1ccccc1 | 83% | 
O=C(O)/C=C/c1cc(Br)c(Br)c(Br)c1Br | 104% | 102%
NC(=O)Nc1sc(-c2ccc(F)cc2)cc1C(N)=O | 102% | 94%
